A short description of experiment [1]: qHTS assay to test for compound auto fluorescence at 535 nm (green) in HEK293 cells (AID 720680).
A short description of experiment [2]: qHTS assay to test for compound auto fluorescence at 460 nm (blue) in HEK293 cell free culture (AID 720681). Summed up: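 Compounds were added to cell-free DMEM with 10% FBS and fluorescence read directly. The blue channel used 405 nm excitation and 460 nm emission, with triamterene as the reference fluorophore.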
The nature of experiment [3]: qHTS assay to test for compound auto fluorescence at 535 nm (green) in HEK293 cell free culture (AID 720682). Summed up:
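Using fluorescein as calibrant, autofluorescence was quantified at 485/535 nm in cell-free DMEM containing 10% FBS after pintool addition of compound or vehicle.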

Experiment [4] can be described thus: qHTS assay to test for compound auto fluorescence at 590 nm (red) in HEK293 cell free culture (AID 720683). Summed up: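 Cell-free wells of DMEM with 10% FBS received compound, and intrinsic fluorescence was read at excitation/emission 540/590 nm. Values expressed as equivalence to Rose Bengal sodium.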
Experiment [5] in a line: qHTS assay to test for compound auto fluorescence at 590 nm (red) in HepG2 cell free culture (AID 720684). Put shortly: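 Compound was pinned into wells holding MEM with 10% FBS and no cells, and red fluorescence was read at Ex/Em 540/590 nm. Signal is expressed as auto fluorescence equivalency relative to Rose Bengal sodium.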
Experiment [6] in a line: qHTS assay to test for compound auto fluorescence at 460 nm (blue) in HepG2 cell free culture (AID 720685). Put shortly: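 Compound (23 nL) or DMSO pinned into cell-free MEM with 10% FBS; blue fluorescence read at 405/460 nm excitation/emission, expressed as auto-fluorescence equivalency to triamterene.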
Experiment [7] in a line: qHTS assay to test for compound auto fluorescence at 535 nm (green) in HepG2 cell free culture (AID 720686).
Experiment [8] in a line: qHTS assay to test for compound auto fluorescence at 460 nm (blue) in HepG2 cells (AID 720687). Summed up:
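HepG2 cells in MEM with 10% FBS, attached overnight at 37 C, were exposed to compound or DMSO for 1 hr at 37 C, 5% CO2. Blue fluorescence was read at 405/460 nm, with triamterene as reference fluorophore.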

Experiment [9] concerns the target Glucocorticoid receptor (Homo sapiens) (UniProt P04150). As to the kind of experiment: qHTS assay to identify small molecule agonists of the glucocorticoid receptor (GR) signaling pathway (AID 720691; active = well fitted activation curve with a large enough effect in the signal ratio in the repeat runs, not every such curve was filed as active; the % refers to the signal ratio). Put shortly:
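GR-bla HeLa cells carrying a GRE-driven beta-lactamase reporter, exposed to compounds for 18 h at 37 C. Reporter activation read as fluorescence after 2 h with LiveBLAzer B/G FRET substrate at room temperature.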

For experiment [10] the target is unchanged. As to the kind of experiment: qHTS assay to identify small molecule antagonists of the glucocorticoid receptor (GR) signaling pathway (AID 720692; active = well fitted inhibition curve with a large enough effect in the signal ratio in the repeat runs, not every such curve was filed as active; the % refers to the signal ratio). Summed up:
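GR-bla HeLa cells carrying a GRE-driven beta-lactamase reporter received compound after 4 h plating, then dexamethasone (5 nM final). After 18 h at 37C, the FRET substrate was loaded for 2 h at room temperature and fluorescence read.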

Experiment [11] is described as follows: qHTS assay to identify small molecule antagonists of the glucocorticoid receptor (GR) signaling pathway - cell viability counter screen (AID 720693). Note: nearly all actives have a fitted effect of over 55% in size.
The nature of experiment [12]: qHTS assay for identifying genotoxic compounds that show differential cytotoxicity against isogenic chicken DT40 cell lines with known DNA damage response pathways - wild type cell line (AID 743012). Note: nearly all actives have a fitted effect of over 60% in size. Note: potency is the fitted concentration of half-maximal effect. Put shortly:
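Wild-type DT40 cells (300/well) exposed to compounds for 40 hours at 37 C/5% CO2. Viability read by CellTiter-Glo luminescence after 30 min at room temperature.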

A short description of experiment [13]: qHTS assay for identifying genotoxic compounds that show differential cytotoxicity against isogenic chicken DT40 cell lines with known DNA damage response pathways - Rev3 mutant cell line (AID 743014). Note: nearly all actives have a fitted effect of over 55% in size. Note: potency is the fitted concentration of half-maximal effect.
Experiment [14] in a line: qHTS assay for identifying genotoxic compounds that show differential cytotoxicity against isogenic chicken DT40 cell lines with known DNA damage response pathways - Rad54/Ku70 mutant cell line (AID 743015). Note: nearly all actives have a fitted effect of over 60% in size. Note: potency is the fitted concentration of half-maximal effect.
Experiment [15] can be described thus: qHTS assay to identify small molecule antagonists of the androgen receptor (AR) signaling pathway - cell viability counter screen (AID 743033; note: nearly all actives have a fitted effect of over 45% in size).
A short description of experiment [16]: qHTS assay to identify small molecule antagonists of the androgen receptor (AR) signaling pathway using the MDA cell line - cell viability counter screen (AID 743041; note: nearly all actives have a fitted effect of over 45% in size; note: potency is the fitted concentration of half-maximal effect). Summed up:
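MDA-kb2 AR-luc cells (MMTV-luciferase, AR/GR responsive) treated with compounds plus R1881 agonist for 16 h at 37C. CellTiter-Fluor added at 15.5 h; fluorescence read after 30 min in the same wells.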

The target of experiment [17] is Androgen receptor (Homo sapiens) (UniProt P10275). The experiment is described as follows: qHTS assay to identify small molecule antagonists of the androgen receptor (AR) signaling pathway (AID 743035; active = well fitted inhibition curve with a large enough effect in the signal ratio in the repeat runs, not every such curve was filed as active; the % refers to the signal ratio). Put shortly:
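HEK293 cells stably carrying UAS-beta-lactamase reporter, 2,000/well, given compounds plus R1881 agonist and incubated 16 h at 37C. LiveBLAzer B/G FRET substrate then added for 2 h at room temperature before fluorescence reading.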

The target is the same in experiment [18]. As to the kind of experiment: qHTS assay to identify small molecule agonists of the androgen receptor (AR) signaling pathway (AID 743036; active = well fitted activation curve with a large enough effect in the signal ratio in the repeat runs, with a control signal flat, not every such curve was filed as active; the % refers to the signal ratio). Summed up: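 In this Tox21 qHTS, 2,000 HEK293 AR-bla cells per well were incubated with compounds for 16 h at 37C and 5% CO2. Fluorescence intensity was recorded 2 h after adding LiveBLAzer B/G FRET substrate at room temperature.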

Experiment [19] shares this target. The experiment is described as follows: qHTS assay to identify small molecule agonists of the androgen receptor (AR) signaling pathway using the MDA cell line (AID 743040; note: nearly all actives have a fitted effect of over 20% in size). Summed up: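 MDA-kb2 breast carcinoma cells carrying MMTV-luciferase (responsive to AR and GR), plated 5 h then treated 16 h with compounds at 37C, 0% CO2. Read-out was ONE-Glo luminescence after 30 min at room temperature.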

For experiment [20] the target is unchanged. The experiment is described as follows: qHTS assay to identify small molecule antagonists of the androgen receptor (AR) signaling pathway using the MDA cell line (AID 743042; note: nearly all actives have a fitted effect of over 55% in size). Summed up:
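MDA-kb2 breast carcinoma cells carrying MMTV-luciferase (AR/GR responsive) were co-treated with compounds and the agonist R1881 for 16 h at 37C. Inhibition read as ONE-Glo luminescence; CellTiter-Fluor fluorescence measured in parallel for cytotoxicity.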

From PubChem BioAssay (Tox21) come the findings set out here.

Each structure is given as a SMILES string. Values without a mark were called inactive. Records with an inconclusive call do not appear. The source made the active and inactive calls. Unless noted, calls come from the whole dose curve; as a rule, active = well fitted curve in the direction sought with a large enough effect in the repeat runs; inconclusive = weak or mixed curves; inactive = no such curve, though single readings can be large; an effect the other way counts as inactive or inconclusive.
% is set by controls: 0 for no effect and ±100 for the full control effect.

Glucocorticoid receptor (Homo sapiens), sequence (P04150 whole entry, looked up): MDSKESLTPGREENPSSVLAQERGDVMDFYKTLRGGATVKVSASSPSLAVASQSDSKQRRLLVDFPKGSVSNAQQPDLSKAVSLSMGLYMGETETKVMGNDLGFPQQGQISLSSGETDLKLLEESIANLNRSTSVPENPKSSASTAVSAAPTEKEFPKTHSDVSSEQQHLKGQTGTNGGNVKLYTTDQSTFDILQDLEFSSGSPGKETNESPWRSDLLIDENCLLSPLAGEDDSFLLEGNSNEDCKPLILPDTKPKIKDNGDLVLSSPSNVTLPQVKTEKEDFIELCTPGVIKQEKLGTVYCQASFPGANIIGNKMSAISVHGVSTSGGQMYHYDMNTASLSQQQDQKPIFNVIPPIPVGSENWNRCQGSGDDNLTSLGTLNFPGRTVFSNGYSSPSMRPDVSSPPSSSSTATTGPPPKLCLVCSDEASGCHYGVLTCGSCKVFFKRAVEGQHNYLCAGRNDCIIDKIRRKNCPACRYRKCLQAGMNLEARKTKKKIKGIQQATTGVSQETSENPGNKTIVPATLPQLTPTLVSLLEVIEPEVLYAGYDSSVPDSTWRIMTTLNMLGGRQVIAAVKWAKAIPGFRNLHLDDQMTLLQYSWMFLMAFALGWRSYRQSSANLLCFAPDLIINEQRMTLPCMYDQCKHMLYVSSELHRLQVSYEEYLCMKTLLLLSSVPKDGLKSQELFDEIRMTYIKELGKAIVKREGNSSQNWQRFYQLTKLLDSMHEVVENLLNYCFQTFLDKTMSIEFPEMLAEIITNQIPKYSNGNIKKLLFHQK
Androgen receptor (Homo sapiens), sequence (P10275 whole entry, looked up): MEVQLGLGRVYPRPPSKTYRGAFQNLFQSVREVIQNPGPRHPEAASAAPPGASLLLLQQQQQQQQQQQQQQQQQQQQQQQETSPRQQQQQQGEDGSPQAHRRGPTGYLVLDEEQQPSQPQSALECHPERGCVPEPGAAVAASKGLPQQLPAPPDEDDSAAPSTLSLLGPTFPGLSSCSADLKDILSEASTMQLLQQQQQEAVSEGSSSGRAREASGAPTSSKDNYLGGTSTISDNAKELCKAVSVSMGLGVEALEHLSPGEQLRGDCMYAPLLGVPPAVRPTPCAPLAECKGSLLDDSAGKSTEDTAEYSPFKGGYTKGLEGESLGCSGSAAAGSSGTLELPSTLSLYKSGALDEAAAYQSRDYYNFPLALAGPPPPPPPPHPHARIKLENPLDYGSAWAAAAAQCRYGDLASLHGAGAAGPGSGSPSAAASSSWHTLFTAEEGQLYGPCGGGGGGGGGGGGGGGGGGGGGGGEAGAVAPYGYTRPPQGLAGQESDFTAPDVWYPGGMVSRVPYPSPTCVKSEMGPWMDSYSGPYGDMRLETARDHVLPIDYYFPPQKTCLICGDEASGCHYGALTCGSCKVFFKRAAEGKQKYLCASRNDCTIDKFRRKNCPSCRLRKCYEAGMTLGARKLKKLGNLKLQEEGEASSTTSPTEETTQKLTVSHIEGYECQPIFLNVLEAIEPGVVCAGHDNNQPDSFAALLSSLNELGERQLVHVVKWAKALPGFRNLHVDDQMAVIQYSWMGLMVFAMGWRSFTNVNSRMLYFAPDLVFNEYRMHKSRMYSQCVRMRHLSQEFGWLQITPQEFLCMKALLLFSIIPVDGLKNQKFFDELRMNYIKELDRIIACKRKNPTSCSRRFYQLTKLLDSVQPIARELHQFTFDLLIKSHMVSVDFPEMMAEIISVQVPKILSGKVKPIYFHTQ

Take `Nc1ccc([N+](=O)[O-])c(N)c1`: the compound was called inactive in experiment [1], in experiment [2], in [3], in experiment [4], in [5] and in experiment [6]. Moreover, the compound was called inactive in experiment [7], in experiment [8], in [10] and in experiment [11]. The Potency entry in experiment [9], in experiment [12], in [13], in [14] and in experiment [15] was “inactive” each time. The Potency in experiment [16] is 59.6 µM (active).
Regarding `CCCC(=O)C(C)=O`, the outcome in [1], in experiment [2], in experiment [3], in experiment [4], in [5] and in [6] was inactive. Also, the compound was classed as inactive in [7], in experiment [8], in experiment [10] and in experiment [11]. For the same compound, the Potency result in experiment [9], in experiment [12], in [13], in experiment [14], in [15] and in experiment [16] was “inactive” each time.
As for `CC(C)NCC(O)COc1cccc2[nH]ccc12` (stereo not drawn), the outcome in experiment [1], in [2], in [3], in experiment [4], in experiment [5] and in experiment [6] was inactive. In addition, the compound was classed as inactive in experiment [7], in [8], in experiment [10], in [11], in [18] and in [19]. Moreover, the Potency entry in experiment [9], in experiment [12], in experiment [13], in experiment [14], in [15] and in experiment [17] was “inactive” each time. Besides, the Potency result in experiment [20] is “inactive”.
`CCCCNc1ccc(C(=O)OCCN(C)C)cc1`: in experiment [1], the fluorescence, % of fluorescein is -0.108% [at 18.6 µM]. Also, the fluorescence, % of fluorescent control in [2] is 0.0181% [at 18.6 µM]; in experiment [4], -0.282% [at 18.6 µM]; in [6], 0.0923% [at 18.6 µM]; in experiment [8], 0.0537% [at 18.6 µM]. Further, in [3], the activity change was -0.0203% [at 18.6 µM]. Besides, in experiment [5], the fluorescence, % of Rose Bengal is 0.315% [at 18.6 µM]. Besides, the fluorescence, % of fluorescein control in experiment [7] is -0.0132% [at 18.6 µM]. Besides, the Potency entry in experiment [9], in experiment [15] and in experiment [16] was “inactive” in each case. Moreover, the call in experiment [10] and in experiment [11] was inactive. The values for the Potency in [12], in experiment [13] and in experiment [14] were 5.07 µM (active), 2.85 µM (active) and 5.07 µM (active), respectively.
Take `C=C(C)C1CCC(C)(O)CC1` (stereo not drawn): the compound was classed as inactive in experiment [1], in experiment [2], in experiment [3], in experiment [4], in [5] and in [6]. For the same compound, the call in experiment [7], in experiment [8], in experiment [10], in experiment [11], in experiment [18] and in experiment [19] was inactive. Further, the Potency result in experiment [9], in [12], in experiment [13], in experiment [14], in experiment [15] and in experiment [17] was “inactive” in each case. Further, the Potency result in [16] and in experiment [20] was “inactive” each time.
As to `COc1ccc(C2CNC(=O)C2)cc1OC1CCCC1` (stereo not drawn), in experiment [1], the fluorescence, % of fluorescein was 0.0387% [at 18.6 µM]. Further, the fluorescence, % of fluorescent control was -0.0755% [at 18.6 µM] in experiment [2], -0.222% [at 18.6 µM] in experiment [4], -0.0095% [at 18.6 µM] in [6] and -0.0914% [at 18.6 µM] in experiment [8]. Moreover, in experiment [3], the activity change was 0.0153% [at 18.6 µM]. Further, in experiment [5], the fluorescence, % of Rose Bengal was 0.472% [at 18.6 µM]. The fluorescence, % of fluorescein control in experiment [7] was -0.0056% [at 18.6 µM]. The Potency entry in [9], in experiment [12], in experiment [13], in experiment [15] and in [16] was “inactive” in each case. Moreover, the call in experiment [10] and in [11] was inactive.
As to `COc1ccc(-c2cc(=O)c3c(O)cc(O[C@@H]4O[C@H](CO[C@@H]5O[C@@H](C)[C@H](O)[C@@H](O)[C@H]5O)[C@@H](O)[C@H](O)[C@H]4O)cc3o2)cc1O`, the outcome in experiment [1], in experiment [2], in experiment [3], in experiment [4], in experiment [5] and in experiment [6] was inactive. For the same compound, the compound was classed as inactive in [7], in experiment [8], in experiment [10] and in experiment [11]. Besides, the Potency result in experiment [9], in [12], in experiment [13], in [14], in experiment [15] and in experiment [16] was “inactive” throughout.
